From PubChem BioAssay
The source made the active and inactive calls.

Experiments:
[1] = binders of probe aFSTL3 on microarray, primary screen, stem cell growth factor project, biochemical, small-molecule microarray, fluorescence 635/667 (AID 1064); settings: higher = more signal;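 further: measures binding of the biotinylated anti-FSTL3 antibody to printed compounds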
[2] = binders from COS7 lysate, DM2A8 probe, primary screen, torsin A project, cell lysate, small-molecule microarray, fluorescence 635/667 (AID 1065); settings: higher = more signal, COS7 lysate expressing mutant human TOR1A
[3] = binders of probe aFGF2 on microarray, primary screen, stem cell growth factor project, biochemical, small-molecule microarray, fluorescence 635/667 (AID 1067); settings: higher = more signal;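 further: measures binding of biotinylated aFGF2 protein to printed compounds on slides; z-score merges feature fluorescence and signal-to-noise across triplicate slides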
[4] = binders of probe aFGF10 on microarray, primary screen, stem cell growth factor project, biochemical, small-molecule microarray, fluorescence 635/667 (AID 1071); settings: higher = more signal;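 further: score merges 667 nm spot intensity and signal to noise from triplicate slides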
[5] = target: Neurogenic locus notch homolog protein 2 (Homo sapiens) (UniProt Q04721); assay: Notch2 binders on small-molecule microarrays, primary screen, biochemical, small-molecule microarray, 635 nm fluorescence, stem cell growth factors (AID 1073); settings: Notch2 binding, higher = more signal
[6] = target: Pro-neuregulin-1, membrane-bound isoform (Homo sapiens) (UniProt Q02297); assay: NRG1 binders on small-molecule microarrays, primary screen, psychiatric disease protein project, biochemical, small-molecule microarray, fluorescence 635/667 (AID 1075); settings: NRG1 binding, 635 nm fluorescence, higher = more signal;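 further: score combines 667 nm spot fluorescence with signal to noise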
[7] = test system: Neuregulin-1 EGF-like domain; assay: binders of neuregulin-1 EGF-like domain, primary screen, biochemical, small-molecule microarray, 635 nm fluorescence (AID 1081); settings: small-molecule microarray binding, higher = more signal;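 further: binding of the protein to compounds printed on small-molecule microarray slides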
[8] = FRG1 promoter luciferase signal modulators, primary screen, FRG1 inhibition for FSHD, cell-based, C2C12 myotubes, firefly/Renilla luciferase, luminescence (AID 1084); settings: higher = more signal, called active from +8 up or from −8 down
[9] = binders of probe aFST on microarray, primary screen, stem cell growth factor project, biochemical, small-molecule microarray, fluorescence 635/667 (AID 1086); settings: higher = more signal;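 further: score merges 667 nm fluorescence with signal-to-noise of each printed compound spot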
[10] = binders of probe aHhip on microarray, primary screen, stem cell growth factor project, biochemical, small-molecule microarray, fluorescence 635/667 (AID 1087); settings: higher = more signal;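 further: score merges spot fluorescence at 667nm with spot signal to noise ratio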
[11] = test system: PRMT1 (protein arginine N-methyltransferase 1); assay: PRMT1 binders on small-molecule microarrays, primary screen, biochemical, small-molecule microarray, 635 nm fluorescence (AID 1088); settings: small-molecule microarray binding, higher = more signal;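 further: binding of Prmt1 protein to compounds spotted on small-molecule microarray slides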
[12] = yeast growth modulation, basal conditions, primary screen, YJM789 clinical isolate, OD600, 24 h (AID 1089);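 further: growth of clinical yeast isolate S. cerevisiae YJM 789 seeded 1000 cells per well; test concentration not given here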; settings: S. cerevisiae YJM789 growth, higher = more signal, called active from +8 up or from −8 down
[13] = fission yeast growth modulation, primary screen, strain 972, OD600, 24 h, no modulator (AID 1090);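 further: basal condition with compound alone and no growth modifier present; test concentration not given here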; settings: S. pombe 972 growth, higher = more signal, called active from +8 up or from −8 down
[14] = S. cerevisiae growth modulation with rapamycin, primary screen, strain BY4716, OD600, 96 h (AID 1091); settings: higher = more signal, called active from +8 up or from −8 down; further: test concentration not given here
[15] = target: Torsin-1A-interacting protein 2 (Homo sapiens) (UniProt Q8NFQ8); assay: LULL1 binders on small-molecule microarray, primary screen, cell lysate, human LULL1 lysate, 635/667 nm fluorescence (AID 1092); settings: hLULL1 lysate binding, 635 nm fluorescence, higher = more signal;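 further: probe is lysate of COS7 cells overexpressing human LULL1; score merges per-feature 667 nm fluorescence with signal-to-noise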
[16] = E. coli growth modulation, two-sided OD650, primary screen, E. coli filamentation project, strain DRC41, 24 h (AID 1093); settings: OD650, 24 h, higher = more signal, called active from +8 up or from −8 down;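 further: MC1000 strain lacking acrAB efflux and sulA so SOS filamentation is blocked; test concentration not given here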
[17] = small-molecule microarray binders of probe aLefty2, primary screen, biochemical, biotinylated probe, 635/667 nm fluorescence (AID 1094); settings: higher = more signal;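 further: score merges spot fluorescence near 667 nm with spot signal-to-noise ratio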
[18] = test system: Noggin (protein binding on small-molecule microarray); assay: Noggin binders on small-molecule microarray, primary screen, biochemical, 635/667 nm fluorescence (AID 1095); settings: 635 nm fluorescence, higher = more signal;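 further: score merges 667 nm feature fluorescence with signal to noise over triplicate slides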
[19] = target: Neurogenic locus notch homolog protein 3 (Homo sapiens) (UniProt Q9UM47); assay: NOTCH3 binders on small-molecule microarray, primary screen, biochemical, 635/667 nm fluorescence (AID 1096); settings: NOTCH3 binding, 635 nm fluorescence, higher = more signal
[20] = small-molecule microarray binders of probe aEGFR, primary screen, biochemical, biotinylated probe, 635/667 nm fluorescence (AID 1097); settings: higher = more signal;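 further: probe is a biotinylated anti-EGFR antibody binding compounds printed on slides; score combines fluorescence near 667 nm and signal to noise of each spot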

Neurogenic locus notch homolog protein 2 (Homo sapiens), sequence (Q04721 whole entry, looked up, canonical isoform): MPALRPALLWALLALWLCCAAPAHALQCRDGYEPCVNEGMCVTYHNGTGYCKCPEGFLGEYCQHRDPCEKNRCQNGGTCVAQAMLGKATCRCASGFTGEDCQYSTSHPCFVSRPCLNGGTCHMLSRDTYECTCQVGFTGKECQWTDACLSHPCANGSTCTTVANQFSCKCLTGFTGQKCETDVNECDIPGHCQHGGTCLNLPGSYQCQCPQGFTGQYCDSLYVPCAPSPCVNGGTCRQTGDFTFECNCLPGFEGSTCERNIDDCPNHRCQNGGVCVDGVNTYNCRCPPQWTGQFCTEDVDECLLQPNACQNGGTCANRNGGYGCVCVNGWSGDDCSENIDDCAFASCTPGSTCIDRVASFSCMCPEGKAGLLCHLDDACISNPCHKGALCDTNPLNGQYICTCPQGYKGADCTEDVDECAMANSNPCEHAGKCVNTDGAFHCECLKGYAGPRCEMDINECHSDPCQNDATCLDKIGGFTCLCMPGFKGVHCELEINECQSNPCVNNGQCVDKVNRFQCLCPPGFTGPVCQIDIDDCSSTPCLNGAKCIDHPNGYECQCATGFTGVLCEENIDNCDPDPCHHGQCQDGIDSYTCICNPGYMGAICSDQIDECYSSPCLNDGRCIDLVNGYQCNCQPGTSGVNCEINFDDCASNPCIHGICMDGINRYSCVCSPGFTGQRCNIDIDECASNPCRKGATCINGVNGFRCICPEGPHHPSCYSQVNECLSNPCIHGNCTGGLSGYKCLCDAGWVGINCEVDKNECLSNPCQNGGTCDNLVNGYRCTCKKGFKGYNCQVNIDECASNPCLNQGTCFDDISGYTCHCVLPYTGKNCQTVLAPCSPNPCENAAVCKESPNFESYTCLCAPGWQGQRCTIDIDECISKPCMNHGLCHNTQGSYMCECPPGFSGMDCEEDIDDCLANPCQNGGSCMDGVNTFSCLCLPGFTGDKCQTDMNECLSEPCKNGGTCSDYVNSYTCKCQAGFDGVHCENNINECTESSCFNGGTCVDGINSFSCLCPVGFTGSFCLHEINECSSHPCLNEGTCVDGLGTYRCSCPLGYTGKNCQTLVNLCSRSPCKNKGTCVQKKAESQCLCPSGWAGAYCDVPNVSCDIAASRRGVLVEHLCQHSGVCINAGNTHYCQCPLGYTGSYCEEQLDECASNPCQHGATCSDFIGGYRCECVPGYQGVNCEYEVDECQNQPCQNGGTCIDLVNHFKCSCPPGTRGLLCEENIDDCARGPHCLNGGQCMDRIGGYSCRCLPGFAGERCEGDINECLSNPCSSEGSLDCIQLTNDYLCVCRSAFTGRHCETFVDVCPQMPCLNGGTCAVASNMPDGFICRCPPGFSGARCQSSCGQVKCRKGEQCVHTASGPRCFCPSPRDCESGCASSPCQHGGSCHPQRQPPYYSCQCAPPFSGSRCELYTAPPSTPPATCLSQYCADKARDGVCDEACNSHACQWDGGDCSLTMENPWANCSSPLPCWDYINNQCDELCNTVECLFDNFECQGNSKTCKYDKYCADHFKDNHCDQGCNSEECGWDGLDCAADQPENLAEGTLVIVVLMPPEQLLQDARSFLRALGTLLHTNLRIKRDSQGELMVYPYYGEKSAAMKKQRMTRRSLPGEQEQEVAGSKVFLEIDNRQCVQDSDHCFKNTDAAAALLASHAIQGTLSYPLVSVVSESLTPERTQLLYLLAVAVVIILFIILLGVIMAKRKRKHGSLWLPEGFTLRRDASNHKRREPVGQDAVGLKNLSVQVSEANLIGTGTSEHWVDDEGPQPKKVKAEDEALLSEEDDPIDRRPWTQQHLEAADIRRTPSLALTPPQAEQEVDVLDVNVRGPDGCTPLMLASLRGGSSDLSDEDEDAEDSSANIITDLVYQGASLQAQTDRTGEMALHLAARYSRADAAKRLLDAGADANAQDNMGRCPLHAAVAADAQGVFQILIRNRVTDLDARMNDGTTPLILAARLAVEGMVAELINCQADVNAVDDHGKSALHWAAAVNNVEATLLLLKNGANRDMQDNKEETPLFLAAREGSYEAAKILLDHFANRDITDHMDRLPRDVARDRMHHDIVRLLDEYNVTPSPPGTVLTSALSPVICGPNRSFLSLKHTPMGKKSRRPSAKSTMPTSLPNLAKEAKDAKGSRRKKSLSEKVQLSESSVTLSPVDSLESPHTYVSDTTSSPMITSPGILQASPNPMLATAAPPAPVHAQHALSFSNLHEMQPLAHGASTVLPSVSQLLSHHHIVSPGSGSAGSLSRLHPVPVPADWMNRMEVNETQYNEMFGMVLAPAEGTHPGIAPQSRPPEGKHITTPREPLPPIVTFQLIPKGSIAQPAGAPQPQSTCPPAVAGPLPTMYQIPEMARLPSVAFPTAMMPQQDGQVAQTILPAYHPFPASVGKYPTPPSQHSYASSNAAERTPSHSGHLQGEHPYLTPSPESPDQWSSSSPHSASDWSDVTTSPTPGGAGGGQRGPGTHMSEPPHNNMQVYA
Torsin-1A-interacting protein 2 (Homo sapiens), sequence (Q8NFQ8 whole entry, looked up): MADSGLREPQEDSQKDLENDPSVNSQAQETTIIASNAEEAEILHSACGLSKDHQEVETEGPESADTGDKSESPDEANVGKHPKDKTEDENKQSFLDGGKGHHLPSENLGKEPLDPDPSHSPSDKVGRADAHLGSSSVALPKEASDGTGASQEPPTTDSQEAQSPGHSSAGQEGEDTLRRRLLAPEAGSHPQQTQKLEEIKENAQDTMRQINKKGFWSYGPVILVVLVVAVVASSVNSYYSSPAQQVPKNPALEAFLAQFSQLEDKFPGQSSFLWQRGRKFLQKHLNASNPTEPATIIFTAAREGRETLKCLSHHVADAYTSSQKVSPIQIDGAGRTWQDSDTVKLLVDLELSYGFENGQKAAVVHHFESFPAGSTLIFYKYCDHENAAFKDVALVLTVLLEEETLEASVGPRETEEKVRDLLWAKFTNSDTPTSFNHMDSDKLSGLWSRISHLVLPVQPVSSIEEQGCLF
Pro-neuregulin-1, membrane-bound isoform (Homo sapiens), sequence (Q02297 whole entry, looked up, the tested form may be a part, canonical isoform): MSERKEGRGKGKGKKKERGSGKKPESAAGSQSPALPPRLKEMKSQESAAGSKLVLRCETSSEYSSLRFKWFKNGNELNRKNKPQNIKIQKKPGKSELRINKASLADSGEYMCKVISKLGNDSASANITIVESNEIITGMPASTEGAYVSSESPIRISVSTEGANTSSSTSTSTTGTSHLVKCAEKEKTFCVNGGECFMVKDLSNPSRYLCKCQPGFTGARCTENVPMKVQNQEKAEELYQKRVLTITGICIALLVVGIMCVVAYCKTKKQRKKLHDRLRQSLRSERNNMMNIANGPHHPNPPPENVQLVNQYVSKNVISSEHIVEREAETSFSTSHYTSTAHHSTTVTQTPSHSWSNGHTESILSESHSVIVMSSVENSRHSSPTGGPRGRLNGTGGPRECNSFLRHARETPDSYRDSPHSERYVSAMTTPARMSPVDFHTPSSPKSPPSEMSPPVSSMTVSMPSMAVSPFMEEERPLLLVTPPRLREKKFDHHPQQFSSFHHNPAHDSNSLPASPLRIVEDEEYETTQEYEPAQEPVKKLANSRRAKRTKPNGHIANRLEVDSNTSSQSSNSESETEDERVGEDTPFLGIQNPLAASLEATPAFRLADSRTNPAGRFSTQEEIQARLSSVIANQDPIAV

Structure (SMILES)	composite z-score [1]	composite z-score [2]	composite z-score [3]	composite z-score [4]	composite z-score [5]	composite z-score [6]	composite z-score [7]	z-score [8]	composite z-score [9]	composite z-score [10]	composite z-score [11]	z-score [12]	z-score [13]	z-score [14]	composite z-score [15]	z-score [16]	composite z-score [17]	composite z-score [18]	composite z-score [19]	composite z-score [20]
C=CCC1(CC=C)C[C@H]2CO[C@H](c3ccc(OC)cc3)N2C1=O	0.79	0.533	-0.107	0.201	-0.412	0.0973	0.523	-0.465 (inactive)	0.132	-0.0994	-0.109	-0.137 (inactive)	-2.77 (inactive)	-0.484 (inactive)	0.288	2 (inactive)	0.109	0.377	-0.638	-0.0204
COCCOC(=O)N1C(=O)[C@@]2(c3cc(C#CCCO)ccc31)[C@H](c1ccccc1OCCO)N1[C@H](c3ccccc3)[C@H](c3ccccc3)OC(=O)[C@H]1[C@@H]2C(=O)NC[C@H](O)c1ccccc1	-0.138	2.15	-0.105	0.365	0.3	1.12	1.06	-2.36 (inactive)	0.555	0.0623	1.56	-0.524 (inactive)	-1.14 (inactive)	2.23 (inactive)	1.29	3.51 (inactive)	-0.0898	1.71	0.99	0.0533
CCCNC(=O)[C@@]1(Sc2ccc(C)cc2)CC(=O)N(Cc2cc(C(F)(F)F)cc(C(F)(F)F)c2)[C@@H]1c1ccc(CO)cc1I	0.71	0.273	-0.0775	-0.84	-0.472	1.16	0.242	-1.25 (inactive)	0.267	-0.0237	0.491	-5.07 (inactive)	-5.46 (inactive)	-0.894 (inactive)	1.03	3.43 (inactive)	0.024	-1.35	-0.168	-0.118
C[N+](C)(C)CCCC[C@@H]1NC(=O)[C@@H]2C[C@H](C(=O)NCCCCCNC(=O)CS)[C@H](c3ccc(O)cc3)N2C1=O	0.152	0.338	-0.14	-1.01	-1.26	1.94	1.23	1.26 (inactive)	-0.288	0.0274	1.08	-1.44 (inactive)	-1.73 (inactive)	-0.905 (inactive)	2.1	1.39 (inactive)	-0.188	1.39	0.322	-0.149
CC(C)(C)OC(=O)CC[C@@]12N=C(c3ccc(OCCCO)cc3)O[C@@H]1c1ccccc1N(Cc1ccccc1)C2=O	0.96	0.842	-0.0481	-0.422	0.246	0.778	1.21	-3.31 (inactive)	0.439	-0.0645	1.32	0.0492 (inactive)	-1.2 (inactive)	3.98 (inactive)	3.26	1.55 (inactive)	0.0622	0.753	1.05	-0.0497
COCCOC(=O)N1C(=O)[C@@]2(c3cc(C#CC4(O)CCCCCC4)ccc31)[C@H](c1ccccc1OCCO)N1[C@H](c3ccccc3)[C@H](c3ccccc3)OC(=O)[C@H]1[C@@H]2C(=O)Nc1nc2ccccc2s1	-0.172	1.05	0.0359	0.659	1.11	0.41	1.26	1.54 (inactive)	0.325	-0.121	1.55	2.04 (inactive)	-0.312 (inactive)	3.94 (inactive)	2.09	2.69 (inactive)	0.0498	0.724	1.09	0.0403
COc1ccc([Si](C)(C)[C@H]2[C@H](CC(=O)N3Cc4ccccc4C[C@H]3CO)O[C@@]3(C(=O)N(Cc4cccc(N5C(=O)COc6ccccc65)c4)c4ccccc43)[C@@H]2C)cc1	-0.187	0.572	-0.12	0.429	0.659	0.838	1.08	-3.08 (inactive)	0.203	0.0873	1.47	-0.41 (inactive)	0.349 (inactive)	2.29 (inactive)	1.89	1.86 (inactive)	-0.116	1.56	1.11	-0.0192
O=C1c2ccccc2[C@](Cc2ccccc2I)(C(=O)O)[C@H](c2ccc(CO)cc2)N1Cc1ccccc1Cl	0.668	0.651	-0.0301	0.0635	0.268	0.955	0.819	0.17 (inactive)	0.43	-0.0994	1.21	-0.818 (inactive)	-1.53 (inactive)	-1.19 (inactive)	1.82	1.13 (inactive)	0.0678	-0.168	0.239	-0.104
Cc1ccc(N2C(=O)c3ccccc3[C@](C)(C(=O)NC3CC3)[C@@H]2c2ccc(CO)cc2)nc1	0.879	-0.241	-0.0948	-0.325	-0.344	-0.474	-0.0515	0.843 (inactive)	0.406	-0.0047	-0.349	0.0474 (inactive)	-0.981 (inactive)	-0.69 (inactive)	0.244	0.949 (inactive)	0.149	0.381	-0.591	-0.0564
NC(=O)NCC#Cc1ccc2c(c1)[C@]1(C(=O)N2)[C@H](c2ccc(OCCO)cc2)N2[C@H](c3ccccc3)[C@H](c3ccccc3)OC(=O)[C@H]2[C@@H]1C(=O)Nc1nc2ccccc2s1	1.02	-0.528	-0.0953	0.0777	-0.442	-0.214	-0.748	2.5 (inactive)	0.668	-0.132	-0.136	2.55 (inactive)	0.766 (inactive)	4.18 (inactive)	0.759	2.26 (inactive)	0.289	-0.17	-0.0446	-0.0946
